# Measured values taken from PubChem BioAssay (NCATS).
# Records with an inconclusive call do not appear. Entries that show only a call come without a potency. Active and inactive are the calls of the source. Calls come from the whole dose curve; as a rule, active = well fitted curve in the direction sought with a large enough effect; inconclusive = small, poorly fitted or top-dose-only effect, or another doubt; inactive = no such curve, though single readings can be large; an effect the other way counts as inactive or inconclusive.
# Test: Cytotoxicity counterscreen for NFkB agonists and antagonists (AID 624476);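 note: cells exposed to compound for 48 hours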; note: potency is the fitted concentration of half-maximal effect
# Conditions: NFkB reporter cell line viability counterscreen; series mostly up to 46.1 µM
row,Structure (SMILES),Potency
1,Cc1nc(N)sc1-c1ccnc(Nc2ccc(N3CCOCC3)cc2)n1,inactive
2,CS(=O)c1ccc(-c2nc(-c3ccc(F)cc3)c(-c3ccncc3)[nH]2)cc1 (stereo unspecified),inactive
3,CC(C)(C(=O)NCC(F)(F)C(F)(F)F)C(=O)N[C@@H]1C(=O)Nc2ccccc2-c2ccccc21,inactive
4,OC[C@H]1O[C@@H](n2cnc3c2NC=NC[C@@H]3O)C[C@H]1O,inactive
5,CC(=O)Nc1ccc([C@H](C)C(=O)Nc2ncc(C(C)C)s2)cc1,0.935 µM (active)
6,COc1cc(N2CCC(N3CCN(C)CC3)CC2)ccc1Nc1ncc(Cl)c(Nc2ccccc2S(=O)(=O)C(C)C)n1,2.09 µM (active)
7,O=C(O)c1ccc(-c2cc3cccnc3c(-c3ccc4nonc4c3)n2)cc1,inactive
8,CC(C)C(=O)Nc1ncc(-c2cc(C(F)F)nn2-c2c(Cl)cccc2Cl)s1,inactive
9,O=C(N[C@@H](c1ccccc1)[C@@H]1CCCCN1)c1cccc(C(F)(F)F)c1Cl,inactive
10,O=C(Nc1cc(Cl)cc2c1[nH]c1cnccc12)c1cccnc1,inactive
11,CC(C)(C)COc1ccc(-n2cc(C(=O)O)cn2)cc1C#N,inactive
12,CC(C)(C)C(=O)Oc1ccc2c(c1)nc(NC(=O)c1cccc([N+](=O)[O-])c1)n2CCCO,inactive
13,CN(C)C1CCN(C(=O)c2ccc(NC(=O)Nc3nc(N4CCOCC4)nc(N4CCOCC4)n3)cc2)CC1,0.0743 µM (active)
14,O=c1cc(N2CCOCC2)oc2c(-c3cccc4c3sc3ccccc34)cccc12,18.7 µM (active)
15,COc1cccc2c1CCCC2CCCN1CCN(C2CCCCC2)CC1 (stereo unspecified),inactive
16,O=C(O)CCC1CCC(c2cc(F)ccc2F)(S(=O)(=O)c2ccc(Cl)cc2)CC1 (stereo unspecified),inactive
17,CC(C)(C)c1cc(C(=O)O)c(NC(=O)Nc2ccc3[nH]ncc3c2)s1,inactive
18,O=C1C(Cl)=C(NCCN2CCOCC2)C(=O)c2ncccc21,2.35 µM (active)
19,CN(C)Cc1ccc(-c2nc3cccc4c3n2CCNC4=O)cc1,inactive
20,N#Cc1ccc(NC(=O)Nc2ccccc2Br)c2n[nH]nc12,inactive

# Test: qHTS Assay for Identification of Small Molecule Agonists for NFkB Signaling Pathway. (AID 624478);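 note: compounds tested together with TNF alpha at its EC50 of 10 pM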
# Conditions: NFkB pathway reporter cell assay, agonist mode, cells co-stimulated with 10 pM TNF alpha; series mostly up to 46.1 µM
# Summary of the method: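 Assay medium contained 0.5% FBS and 10 mM HEPES pH 7.3. Compounds were added together with TNF alpha (10 pM final), incubated 5 h at 37 C, and the beta-lactamase signal was measured fluorometrically.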
row,Structure (SMILES),outcome
1,Cc1nc(N)sc1-c1ccnc(Nc2ccc(N3CCOCC3)cc2)n1,inactive
2,COc1ccc(C2CC(c3ccccc3)=NN2c2ccc(S(N)(=O)=O)cc2)cc1 (stereo unspecified),inactive
3,Clc1ccc(-c2nc3sccn3c2C=NOCc2ccc(Cl)c(Cl)c2)cc1,inactive
4,O=C(Nc1ccccc1-c1cn2c(CN3CCNCC3)csc2n1)c1cnc2ccccc2n1,inactive
5,CN1CCN(CCOc2cc(OC3CCOCC3)c3c(Nc4c(Cl)ccc5c4OCO5)ncnc3c2)CC1,inactive
6,CS(=O)c1ccc(-c2nc(-c3ccc(F)cc3)c(-c3ccncc3)[nH]2)cc1 (stereo unspecified),inactive
7,CC(C)(C(=O)NCC(F)(F)C(F)(F)F)C(=O)N[C@@H]1C(=O)Nc2ccccc2-c2ccccc21,inactive
8,OC[C@H]1O[C@@H](n2cnc3c2NC=NC[C@@H]3O)C[C@H]1O,inactive
9,COc1cc2ncnc(-n3nc(-c4ccccn4)nc3N)c2cc1OC,inactive
10,CC(=O)Nc1ccc([C@H](C)C(=O)Nc2ncc(C(C)C)s2)cc1,inactive
11,COc1cc(N2CCC(N3CCN(C)CC3)CC2)ccc1Nc1ncc(Cl)c(Nc2ccccc2S(=O)(=O)C(C)C)n1,inactive
12,O=C(O)c1ccc(-c2cc3cccnc3c(-c3ccc4nonc4c3)n2)cc1,inactive
13,CC(C)C(=O)Nc1ncc(-c2cc(C(F)F)nn2-c2c(Cl)cccc2Cl)s1,inactive
14,O=C(N[C@@H](c1ccccc1)[C@@H]1CCCCN1)c1cccc(C(F)(F)F)c1Cl,inactive
15,CO[C@H]1C[C@@H]2CC[C@@H](C)[C@@](O)(O2)C(=O)C(=O)N2CCCC[C@@H]2C(=O)O[C@H]([C@H](C)C[C@@H]2CC[C@H](OCCO)[C@H](OC)C2)CC(=O)[C@H](C)C=C(C)[C@@H](O)[C@@H](OC)C(=O)[C@H](C)C[C@H](C)C=CC=CC=C1C,inactive
16,CCOc1ccc(Nc2nc(-c3c(C)nc4ccccn34)cs2)cc1,inactive
17,Cc1ccc(F)c(NC(=O)Nc2ccc(-c3cccc4[nH]nc(N)c34)cc2)c1,inactive
18,O=C(Nc1cc(Cl)cc2c1[nH]c1cnccc12)c1cccnc1,inactive
19,O=c1cc(CN2CCOCC2)occ1OCCCCCSc1ccnc2cc(C(F)(F)F)ccc12,inactive
20,CC(C)(C)COc1ccc(-n2cc(C(=O)O)cn2)cc1C#N,inactive
21,CC(C)(C)C(=O)Oc1ccc2c(c1)nc(NC(=O)c1cccc([N+](=O)[O-])c1)n2CCCO,inactive
